Here are results for 35 molecules from PubChem BioAssay (NCI).

SMILES strings stand for the structures. Values joined by “and” are separate entries in the source; they are usually repeats but may differ in a detail not shown here. Equal values may be shown once. This is part of a sample that, as a whole, favours compounds with a hit. Of some 83,000 tested, about 20% had one in any assay.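 Negative percent growth values reflect cell death: -40 means 40% of the cells present at the start died, and -100 means all died.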 Values without a mark were called inactive. Active and inactive are the calls of the source. Rule for the calls: active = growth percent below 10; inactive = the rest.

The first assay has as its system UACC-257 melanoma. Description: NCI-60 one-dose screen, 48 h (100 = growth as untreated, 0 = no growth, -100 = all killed). The following applies: 10 µM unless noted.
`O=C(O)C(Br)CBr` (stereo not drawn): the growth was 97.7%.

Take `COC(=O)CCP(CCC(=O)OC)c1ccccc1`: the growth was 99.7%. Same read-out and setting: the result for `CC1=C(C)C(=O)O[C@@H]([C@](C)(O)[C@]2(O)CC[C@@]3(O)[C@@H]4C[C@H]5O[C@]56CC=CC(=O)[C@]6(C)[C@H]4CC[C@]23C)C1` reads 6.11% (active); that for `COc1ccc(N)cc1OC`, 107%.

As for `O=S(=O)(F)c1cccc(Cl)c1C[P+](c1ccccc1)(c1ccccc1)c1ccccc1`, the growth was 89.7%. `O=[N+]([O-])c1c(Cl)cc(Cl)c([N+](=O)[O-])c1Cl`: the growth is 62.9%. Same read-out and setting: in the case of `O=C(O)CNCP(=O)(O)O` it was 107%; in that of `CCCCOC(N)=O`, 110%; in that of `c1ccc(CCN2CCCCC2)nc1`, 108%.

On to `O=[N+]([O-])c1cc(Br)c(O)c(Br)c1`, for which the growth is 95.4%. Still for that read-out and setting: in the case of `OCCN=Cc1c[nH]c2ccccc12` it was 110%; in that of `CCOC(=O)c1ccccc1C(=O)OCC`, 91.3%. For the molecule `CC(Oc1ccc(-c2ccccc2)cc1)C(=O)O` (stereo not drawn), the growth was 99.2%. The same measure, in the same setting: the result for `O=[N+]([O-])c1ccc(CI)cc1` reads 80.9%; that for `CN1[C@@H](CC(=O)c2ccccc2)CCC[C@H]1CC(=O)c1ccccc1`, 98.1%; that for `O=S1(=O)OCCO1`, 96.7%. For `Cc1cc[n+](CCc2ccccc2)cc1`, the growth was 103% and 95%. The same measure, in the same setting: the result for `CN1C2CCC1[C@@H](COC(=O)c1ccccc1)[C@@H](O)C2` (stereo partly drawn) reads 97.1%; that for `O=C1NC(=O)C(=C/C=C/c2ccccc2)C(=O)N1`, 38.7%.

Regarding `Cc1cc(N)ccc1N`, the growth was 97.2%. `COC(=O)C1=CO[C@@H](C)[C@@H]2CN3CCc4c([nH]c5cc(OC)ccc45)[C@@H]3C[C@H]12`: the growth was 95.7%. With `NC1CN2CCC1CC2` (stereo not drawn), the growth was 101%. Still for that read-out and setting: the result for `Cc1ccc(C(=O)O[C@H](C(=O)O)[C@H](OC(=O)c2ccc(C)cc2)C(=O)O)cc1` reads 94%; that for `C=CC1CN2CCC1CC2C(O)c1ccnc2ccccc12` (stereo not drawn), 158%.

`COC12CC3C4=CCOC5CC(=O)N6c7ccccc7C1(CCN2C4)C6C53` (stereo not drawn): the growth is 84%. Take `CC1(C)CN=C(NN=C(/C=C/c2ccc(C(F)(F)F)cc2)/C=C/c2ccc(C(F)(F)F)cc2)NC1`: the growth is -45.9% (active). Same read-out and setting: in the case of `CC1=CC(=O)CCC12CCOC2=O` (stereo not drawn) it was 97.9%. Still for that read-out and setting: in the case of `CCCn1cc2c3c(cccc31)[C@H]1C[C@@H](C)CN(C)[C@@H]1C2` it was 78.6%; in that of `COc1cc(-c2ccc(N)c(OC)c2)ccc1N`, 134%; in that of `O=C(O)c1cc([N+](=O)[O-])cc([N+](=O)[O-])c1`, 61.8%. As for `ClCc1ccc(Cl)c(Cl)c1`, the growth is 98.3%. `NC(=O)Oc1cc(OC(N)=O)cc(N(CCCl)CCCl)c1`: the growth was 57.2%. The same measure, in the same setting: the result for `CCC(=O)C(CC(C)[N+](C)(C)C)(c1ccccc1)c1ccccc1` (stereo not drawn) reads 94.7%; that for `CNC(=O)CCl`, 92.5%.

The test system of the next assay is M14 melanoma. The description is as above. The following applies: 10 µM unless noted.
Consider `O=C(O)C(Br)CBr` (stereo not drawn), for which the growth was 90.2%. The same measure, in the same setting: in the case of `COC(=O)CCP(CCC(=O)OC)c1ccccc1` it was 101%; in that of `CC1=C(C)C(=O)O[C@@H]([C@](C)(O)[C@]2(O)CC[C@@]3(O)[C@@H]4C[C@H]5O[C@]56CC=CC(=O)[C@]6(C)[C@H]4CC[C@]23C)C1`, 11.3%; in that of `COc1ccc(N)cc1OC`, 109%.

Regarding `O=S(=O)(F)c1cccc(Cl)c1C[P+](c1ccccc1)(c1ccccc1)c1ccccc1`, the growth was 102%.

Consider `O=[N+]([O-])c1c(Cl)cc(Cl)c([N+](=O)[O-])c1Cl`, for which the growth is 97.2%. On the same count and under the same terms, the result for `O=C(O)CNCP(=O)(O)O` reads 101%; that for `c1ccc(CCN2CCCCC2)nc1`, 99.5%; that for `O=[N+]([O-])c1cc(Br)c(O)c(Br)c1`, 111%. Same read-out and setting: the result for `OCCN=Cc1c[nH]c2ccccc12` reads 97.3%; that for `CC1=C2[C@H]3OC(=O)[C@@H](C)[C@@H]3CC[C@@]2(C)C=CC1=O`, 120%; that for `CC(Oc1ccc(-c2ccccc2)cc1)C(=O)O` (stereo not drawn), 102%.

In the case of `O=[N+]([O-])c1ccc(CI)cc1`, the growth is 71.6%.

On to `CN1[C@@H](CC(=O)c2ccccc2)CCC[C@H]1CC(=O)c1ccccc1`, for which the growth is 104%. The same measure, in the same setting: in the case of `O=S1(=O)OCCO1` it was 103%; in that of `Cc1cc[n+](CCc2ccccc2)cc1`, 97.2% and 105%; in that of `CN1C2CCC1[C@@H](COC(=O)c1ccccc1)[C@@H](O)C2` (stereo partly drawn), 100%. Consider `Cc1cc(N)ccc1N`, for which the growth was 104%. The same measure, in the same setting: in the case of `COC(=O)C1=CO[C@@H](C)[C@@H]2CN3CCc4c([nH]c5cc(OC)ccc45)[C@@H]3C[C@H]12` it was 103%; in that of `NC1CN2CCC1CC2` (stereo not drawn), 97.8%; in that of `Cc1ccc(C(=O)O[C@H](C(=O)O)[C@H](OC(=O)c2ccc(C)cc2)C(=O)O)cc1`, 100%. The same measure, in the same setting: the result for `C=CC1CN2CCC1CC2C(O)c1ccnc2ccccc12` (stereo not drawn) reads 133%; that for `COC12CC3C4=CCOC5CC(=O)N6c7ccccc7C1(CCN2C4)C6C53` (stereo not drawn), 99.2%.

Turning to `CC1(C)CN=C(NN=C(/C=C/c2ccc(C(F)(F)F)cc2)/C=C/c2ccc(C(F)(F)F)cc2)NC1`, the growth is -71.7% (active). Same read-out and setting: the result for `CC1=CC(=O)CCC12CCOC2=O` (stereo not drawn) reads 102%; that for `ClCc1ccc(Cl)c(Cl)c1`, 95.3%. Same read-out and setting: the result for `NC(=O)Oc1cc(OC(N)=O)cc(N(CCCl)CCCl)c1` reads 49.4%. Same read-out and setting: the result for `CCC(=O)C(CC(C)[N+](C)(C)C)(c1ccccc1)c1ccccc1` (stereo not drawn) reads 96.2%; that for `CNC(=O)CCl`, 105%.
